For ten compounds, inhibition results are on record in PubChem BioAssay AID652010 (The Scripps Research Institute Molecular Screening Center, 2013).

Hit rate of the full screen: of about 370,000 compounds, about 4,100 (1.1%) were called active.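 The calls were made as follows: active = inhibition above the mean over all tested compounds plus 3 SD (cut at about 3.6% in these data); inactive = the rest.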 This excerpt belongs to a sample that is enriched for actives.

The test is described as follows: relief of DAX-1 repression of SF-1 activity – cell-based, luminescence, SF-1 (NR5A1), full-length DAX-1, primary screen (AID 652010).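 Also: 0% = DAX-1 cells with DMSO and 100% = cells lacking DAX-1 with DMSO.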 Particulars: HEK293T StAR-luciferase reporter, SF-1/DAX-1 repression relief; at 6.8 µM; stronger effect = higher value.
The inhibition is the change of the read-out against control, counted positive when it falls. Take `Cc1cc(C)c2c(c1)NP(=S)(c1ccccc1)N2` (stereo not given): the inhibition was 4.45% (active).
In the case of `C[C@]12CCC3C(CC[C@H]4[C@H](O)[C@H](O)CC[C@]34C)C1CCC2=O` (stereo not given in full), the inhibition is -0.89% (inactive).
For the compound `COP(=O)(Sc1ccccc1)C(Cc1ccccc1)NC(=O)OCc1ccccc1` (stereo not given), the inhibition was -2.01% (inactive).
As for `Cc1ccccc1CCC[C@@H](CC1CCCCC1)CN(C)C(=O)Oc1ccccc1`, the figure is -0.86% (inactive).
Regarding `c1cncc(CNC2=NCCC2)c1`, the inhibition was 0.16% (inactive).
Take `CCOc1cccc(=NC2CCCCC2)c2c(C)[nH]c(C)c12`: the inhibition was -0.76% (inactive).
In the case of `Cc1c(Oc2cc(NN3CCCCC3)c([N+](=O)[O-])cc2[N+](=O)[O-])cccc1[N+](=O)[O-]`, the inhibition was 0.11% (inactive).
Regarding `COc1ccc2c(c1)NP(=S)(c1ccccc1)N2` (stereo not given), the inhibition is 6.3% (active).
As to `Cc1nc2nc(C)c(CCC(=O)N3CCC4(CC3)OCCO4)c(C)n2n1`, the inhibition was 0.57% (inactive).
For `CC(=O)N1CN2CN(C(C)=O)CC(C(=O)c3ccc(Br)cc3)(C2)C1`, the inhibition was 0.07% (inactive).
